The nature of experiment [1]: Nuclear factor erythroid 2-related factor 2/antioxidant responsive element (Nrf2/ARE) small molecule agonists: qHTS cell viability counter screen in human keratinocytes (AID 1919968; active = well fitted curve in the direction sought with a large enough effect in the repeat runs; an effect the other way counts as inactive or inconclusive; also: nearly all actives have a fitted effect of over 55% in size). The procedure, abridged: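 Cytotoxicity was multiplexed with the Nrf2/ARE luciferase assay in the same wells. Stably transfected HaCaT keratinocytes were treated with test compounds for 23 h at 37 C. Cell viability was then measured by CellTiter-Fluor fluorescence.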
A general note: qHTS replaces the single test concentration by a dilution series.

The nature of experiment [2]: Nuclear factor erythroid 2-related factor 2/antioxidant responsive element (Nrf2/ARE) small molecule agonists: luciferase reporter gene qHTS assay in human keratinocytes (AID 1919969). Also: nearly all actives have a fitted effect of over 35% in size. Also: potency is read from the fitted curve at half-maximal effect.
Experiment [3] has as its target KiSS-1 receptor (Homo sapiens) (UniProt Q969F8). Put plainly: Human kisspeptin (KISS1R) small molecule agonists, calcium flux assay in KISS1R-HEK293 cells (AID 1920064; active = well fitted curve in the direction sought with a large enough effect in the repeat runs; an effect the other way counts as inactive or inconclusive). In outline: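 Agonist activity is monitored as intracellular calcium rise in engineered HEK293 cells carrying human KISS1R. Cells are dye-loaded for 1 h at 37 C before compound addition, and fluorescence is recorded for 3 min.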
(A change in cytosolic calcium serves as a functional read-out for many receptors and channels.)

Experiment [4] can be described thus: G protein-coupled receptor (GPCR) small molecule agonists, calcium flux assay: HEK293 wild type cell line counter screen (AID 1920065). In outline:
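Seed cells, incubate 18 h (37 C, 5% CO2); add calcium dye, 1 h at 37 C; pin-transfer compounds, ATP control or DMSO; read fluorescence 480/540 nm each second for 3 min.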

The nature of experiment [5]: p53 small molecule agonists, cell-based qHTS assay with human liver microsomes (AID 1963577). The procedure, abridged: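 p53RE-bla reporter cells were pre-incubated 5 h at 37 C, then treated with compounds plus human liver microsomes (0.5 mg/mL final) and NADPH (0.5 mg/mL final) for 16 h at 37 C. Beta-lactamase activity was read by LiveBLAzer fluorescence after 2 h at room temperature.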

Experiment [6] in a line: p53 small molecule agonists, cell-based qHTS assay with human liver microsomes: qHTS cell viability counter screen (AID 1963579). Also: nearly all actives have a fitted effect of over 45% in size. In outline:
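p53RE-bla cells (4,000/well) were pre-incubated 5 h at 37 C, then given compounds in DMSO plus human liver microsomes (0.5 mg/mL final) and NADPH (0.5 mg/mL final) for 16 h at 37 C. Viability was read by CellTiter-Glo luminescence.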

Experiment [7] is described as follows: p53 small molecule agonists, cell-based qHTS assay with rat liver microsomes: qHTS cell viability counter screen (AID 1963580). Also: nearly all actives have a fitted effect of over 45% in size. The procedure, abridged: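 Counter screen for cytotoxicity under metabolic activation: rat liver microsomes and NADPH, 0.5 mg/mL final each, added with compounds to p53RE-bla HCT-116 cells; 16 h at 37 C, then ATP luminescence read.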

A short description of experiment [8]: p53 small molecule agonists, cell-based qHTS assay: qHTS cell viability counter screen (AID 1963581). Also: nearly all actives have a fitted effect of over 45% in size. The procedure, abridged:
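Viability was counter-screened in parallel with the p53 agonist reporter by measuring intracellular ATP luminescence in the same HCT-116 p53RE-bla wells after 16 h compound treatment at 37 C.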

Experiment [9] can be described thus: p53 small molecule agonists, cell-based qHTS assay (AID 1963582; active = well fitted activation curve with a large enough effect in the signal ratio in the repeat runs, not every such curve was filed as active; the % refers to the signal ratio). In outline:
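Cells carrying a p53-responsive bla reporter are treated with test compounds for 16 h at 37 C; beta-lactamase activity is then detected with LiveBLAzer B/G FRET substrate after 2 h at room temperature.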

The target of experiment [10] is 5-hydroxytryptamine receptor 2A (Homo sapiens) (UniProt P28223). Put plainly: 5-hydroxytryptamine receptor 2A (HTR2A) small molecule antagonists, cell-based qHTS assay (AID 1963586). Also: nearly all actives have a fitted effect of over 45% in size. The procedure, abridged: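 CHO cells stably expressing human HTR2A were plated for 18 h at 37 C, then loaded with calcium dye for 1 h. Compounds were preincubated 5 min at room temperature before DOI (4 nM solution) was added. Kinetic fluorescence was read for 3 min.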

Experiment [11] has the same target. The experiment can be described thus: 5-hydroxytryptamine receptor 2A (HTR2A) small molecule agonists, cell-based qHTS assay (AID 1963587). Also: nearly all actives have a fitted effect of over 30% in size. Also: potency is read from the fitted curve at half-maximal effect. In outline: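 HTR2A-CHO cells, plated 18 h at 37 C/5% CO2, dye-loaded 1 h at 37 C; compounds in DMSO added by pin tool (agonist mode). Intracellular calcium flux read as kinetic fluorescence on FDSS over 2 min at 1 s intervals.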

Experiment [12] concerns the target Muscarinic acetylcholine receptor M1 (Homo sapiens) (UniProt P11229). The experiment can be described thus: Cholinergic receptor muscarinic 1 (CHRM1) small molecule antagonists, cell-based qHTS assay (AID 1963588). Also: nearly all actives have a fitted effect of over 40% in size. The procedure, abridged: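 Compounds were tested at 15 concentrations in three independent runs. Dye-loaded CHRM1-CHO cells were exposed 5 min at room temperature before stimulation by acetylcholine added at 50nM. Intracellular calcium was read kinetically on FDSS for 3 min.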

Experiment [13] has the same target. Put plainly: Cholinergic receptor muscarinic 1 (CHRM1) small molecule agonists, cell-based qHTS assay (AID 1963589). Also: nearly all actives have a fitted effect of over 35% in size. Also: potency is read from the fitted curve at half-maximal effect. In outline: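 Cells were plated and incubated 18 h at 37 C/5% CO2, loaded with calcium dye for 1 h at 37 C, then treated with compounds in DMSO. Fluorescence was recorded kinetically at 1 sec intervals.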
Experiment [14] is described as follows: cAMP Responsive Elements (CRE) small molecule agonists, cell-based qHTS assay (AID 1963590). In outline: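 Cells carrying a CRE-driven beta-lactamase reporter (HEK 293T) are seeded, incubated overnight (18 h), and treated with test compounds for 3 h at 37 C; reporter activity is then detected with a FRET substrate after 2 h at room temperature.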
The nature of experiment [15]: cAMP Responsive Elements (CRE) small molecule antagonists, cell-based qHTS assay (AID 1963591; active = well fitted inhibition curve with a large enough effect in the signal ratio in the repeat runs, not every such curve was filed as active; the % refers to the signal ratio). In outline: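 Cells (CRE-bla HEK 293T, DMEM with 10% dialyzed FBS and 25 mM HEPES) are seeded and incubated 18 h. Compounds are added with NKH477 agonist at 0.25 uM final for 3 h, then FRET substrate for 2 h.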
The target of experiment [16] is Beta-2 adrenergic receptor (Homo sapiens) (UniProt P07550). The experiment can be described thus: Adrenergic beta2 receptor (ADRB2) small molecule antagonists, cell-based qHTS assay (AID 1963592). Also: series mostly up to about 92 µM; nearly all actives have a fitted effect of over 50% in size. The procedure, abridged: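 Assay format: CHO-ADRB2 cells, 18-20hr seeding at 37C/5% CO2, then compound plus 1nM isoproterenol agonist mix for 0.5hr RT. Homogeneous time-resolved fluorescence cAMP detection after 1hr, expressed as 665/615 nm ratio.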

Experiment [17] concerns the target D(2) dopamine receptor (Homo sapiens) (UniProt P14416). The experiment can be described thus: Dopamine D2 receptor (DRD2) small molecule agonists, cell-based qHTS assay (AID 1963594). Also: nearly all actives have a fitted effect of over 35% in size. The procedure, abridged: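 HEK293 cells stably expressing DRD2 were cultured 24 h at 37 C, then given Ro20-1724 (0.1 mM final) and compounds for 10 min at room temperature. NKH477 (200nM) was then added for 30 min. cAMP was read by HTRF.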

Experiment [18] shares this target. Put plainly: Dopamine D2 receptor (DRD2) small molecule antagonists, cell-based qHTS assay (AID 1963595; active = well fitted inhibition curve with a large enough effect in the signal ratio in the repeat runs, with a control signal flat; the % refers to the signal ratio). The procedure, abridged: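 HTRF cAMP read-out at 665 and 620 nm emission (340 nm excitation). Antagonist mode: compounds were tested against 12 nM quinpirole in DRD2-HEK293 cells, with 200 nM NKH477 raising cAMP and 0.1 mM Ro20-1724 blocking its breakdown.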

Experiment [19] can be described thus: p53 small molecule agonists, cell-based qHTS assay with rat liver microsomes (AID 1963578). The procedure, abridged:
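p53RE-bla cells were exposed to compounds together with rat liver microsomes (0.5 mg/mL final) and NADPH (0.5 mg/mL final) for 16 h at 37 C, then read by LiveBLAzer beta-lactamase fluorescence after 2 h at room temperature.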

The target in experiment [20] is Beta-2 adrenergic receptor (Homo sapiens) (UniProt P07550). The experiment can be described thus: Adrenergic beta2 receptor (ADRB2) small molecule agonists, cell-based qHTS assay (AID 1963593).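 Also: CHO cells stably overexpressing human ADRB2.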 In outline:
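CHO cells stably over-expressing ADRB2 were plated overnight at 37C, then dosed with compounds plus a stimulation mix containing 100uM IBMX and 25uM Ro-20-1724 for 0.5hr at room temperature. cAMP was measured by HTRF competition, 1hr.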

Several values for one entry are separate records, joined by “and”; a condition that tells them apart may be missing. Equal entries are not always repeated. Inconclusive results are not listed. More than one record can exist for a structure, and the calls need not agree. Activity calls are given as the source filed them. Unless noted, calls follow the shape of the full dose curve.

Sequence of 5-hydroxytryptamine receptor 2A (Homo sapiens) (P28223 whole entry, looked up): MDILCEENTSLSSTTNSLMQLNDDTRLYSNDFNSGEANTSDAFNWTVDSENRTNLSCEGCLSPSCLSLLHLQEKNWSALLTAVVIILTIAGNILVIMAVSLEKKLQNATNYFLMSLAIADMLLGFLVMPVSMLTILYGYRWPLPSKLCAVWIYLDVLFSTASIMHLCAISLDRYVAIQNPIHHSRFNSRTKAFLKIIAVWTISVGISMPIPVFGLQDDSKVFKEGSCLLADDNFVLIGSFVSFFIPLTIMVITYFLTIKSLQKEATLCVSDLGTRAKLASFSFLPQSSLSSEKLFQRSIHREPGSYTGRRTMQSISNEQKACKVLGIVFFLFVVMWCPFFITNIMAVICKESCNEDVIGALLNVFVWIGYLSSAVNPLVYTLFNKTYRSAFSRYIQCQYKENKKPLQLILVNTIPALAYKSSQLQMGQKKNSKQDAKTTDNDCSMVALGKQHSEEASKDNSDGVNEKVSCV
Sequence of Muscarinic acetylcholine receptor M1 (Homo sapiens) (P11229 whole entry, looked up): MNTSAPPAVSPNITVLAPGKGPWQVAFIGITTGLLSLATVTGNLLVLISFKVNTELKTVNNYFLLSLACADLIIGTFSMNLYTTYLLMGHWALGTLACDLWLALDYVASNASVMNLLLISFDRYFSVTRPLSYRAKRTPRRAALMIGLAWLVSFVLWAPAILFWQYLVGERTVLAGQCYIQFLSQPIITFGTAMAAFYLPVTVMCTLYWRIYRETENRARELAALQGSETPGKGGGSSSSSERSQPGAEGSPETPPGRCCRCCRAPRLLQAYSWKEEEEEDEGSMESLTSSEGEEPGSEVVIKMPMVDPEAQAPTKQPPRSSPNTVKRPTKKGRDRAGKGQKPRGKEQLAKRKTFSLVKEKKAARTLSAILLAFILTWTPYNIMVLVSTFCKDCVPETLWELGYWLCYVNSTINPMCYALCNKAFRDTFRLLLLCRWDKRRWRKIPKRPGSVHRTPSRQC
Sequence of D(2) dopamine receptor (Homo sapiens) (P14416 whole entry, looked up): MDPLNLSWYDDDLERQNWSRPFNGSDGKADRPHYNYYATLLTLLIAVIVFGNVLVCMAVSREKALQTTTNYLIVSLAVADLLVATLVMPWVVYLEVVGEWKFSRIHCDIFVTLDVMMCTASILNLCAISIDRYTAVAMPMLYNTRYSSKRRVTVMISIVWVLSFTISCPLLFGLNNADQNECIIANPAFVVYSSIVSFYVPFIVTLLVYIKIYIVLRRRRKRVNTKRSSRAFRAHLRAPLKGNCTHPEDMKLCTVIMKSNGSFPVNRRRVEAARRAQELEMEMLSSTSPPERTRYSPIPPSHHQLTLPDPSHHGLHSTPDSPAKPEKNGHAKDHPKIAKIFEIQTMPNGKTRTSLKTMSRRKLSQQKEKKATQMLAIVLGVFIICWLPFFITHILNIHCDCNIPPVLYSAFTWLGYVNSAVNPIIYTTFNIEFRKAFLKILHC
Sequence of KiSS-1 receptor (Homo sapiens) (Q969F8 whole entry, looked up): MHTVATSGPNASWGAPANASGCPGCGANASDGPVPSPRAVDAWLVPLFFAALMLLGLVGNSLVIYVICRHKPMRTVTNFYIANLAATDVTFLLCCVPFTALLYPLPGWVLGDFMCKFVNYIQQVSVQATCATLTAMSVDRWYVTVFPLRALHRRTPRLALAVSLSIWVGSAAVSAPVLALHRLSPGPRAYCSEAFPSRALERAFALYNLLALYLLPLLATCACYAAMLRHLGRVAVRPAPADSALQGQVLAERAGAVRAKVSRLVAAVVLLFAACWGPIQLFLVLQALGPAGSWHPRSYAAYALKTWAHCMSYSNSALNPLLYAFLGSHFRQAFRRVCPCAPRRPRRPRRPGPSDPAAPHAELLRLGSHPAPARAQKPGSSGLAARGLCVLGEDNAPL
Sequence of Beta-2 adrenergic receptor (Homo sapiens) (P07550 whole entry, looked up): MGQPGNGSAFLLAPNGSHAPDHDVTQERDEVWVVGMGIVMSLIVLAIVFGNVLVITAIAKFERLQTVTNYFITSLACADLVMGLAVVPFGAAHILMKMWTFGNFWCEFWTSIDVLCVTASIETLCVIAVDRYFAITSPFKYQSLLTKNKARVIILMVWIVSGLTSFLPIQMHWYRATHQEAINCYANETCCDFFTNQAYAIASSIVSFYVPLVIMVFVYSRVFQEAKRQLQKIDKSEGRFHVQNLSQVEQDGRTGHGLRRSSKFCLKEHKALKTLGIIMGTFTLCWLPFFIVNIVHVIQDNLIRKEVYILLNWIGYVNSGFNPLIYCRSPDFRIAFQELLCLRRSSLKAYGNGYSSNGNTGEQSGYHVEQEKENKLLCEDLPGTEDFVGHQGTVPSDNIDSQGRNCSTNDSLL

With `CC(=O)SC[C@@H](C)C(=O)N1CCC[C@H]1C(=O)N[C@@H](Cc1ccccc1)C(=O)O`, the Potency entry in experiment [1], in [2], in [3], in experiment [4], in experiment [5] and in [6] was “inactive” throughout. Moreover, the Potency entry in experiment [7], in [8], in experiment [9], in [10], in experiment [11] and in [12] was “inactive” each time. Moreover, the Potency entry in experiment [13], in experiment [14], in [15], in experiment [16], in experiment [17] and in experiment [18] was “inactive” in each case.
As to `Nc1ccc(N)c(Cl)c1`, the Potency entry in [1], in [3], in [5], in experiment [19], in experiment [6] and in experiment [8] was “inactive” throughout. The Potency entry in [9], in experiment [10] and in [12] was “inactive” throughout. The Potency in [2] is 54.4 µM (active) and 27.3 µM (active); in [11], “inactive and 21.9 µM (active)”; in [13] it was “inactive and 43.6 µM (active)”.
`COc1ccc(N)c(OC)c1`: the Potency result in experiment [1], in experiment [3], in experiment [4], in [5], in experiment [19] and in experiment [7] was “inactive” in each case. Moreover, the Potency entry in [8], in [9], in experiment [10], in experiment [11], in [12] and in [13] was “inactive” each time. Further, the Potency entry in experiment [14], in [15], in experiment [16], in [20] and in [18] was “inactive” throughout. In addition, the Potency entry in experiment [2] is “inactive and 68.6 µM (active)”.
`CC(=C(CCOC(=O)C(C)C)SSC(CCOC(=O)C(C)C)=C(C)N(C=O)Cc1cnc(C)nc1N)N(C=O)Cc1cnc(C)nc1N`: the Potency result in experiment [1], in [2], in [3], in [5], in experiment [19] and in experiment [6] was “inactive” throughout. Besides, the Potency entry in experiment [7], in experiment [8], in experiment [9], in [10], in experiment [11] and in experiment [12] was “inactive” throughout. In addition, the Potency result in [13], in experiment [14], in experiment [15], in experiment [16] and in experiment [17] was “inactive” throughout.
In the case of `CCC(CO)(CO)CO`, the Potency result in experiment [1], in [2], in experiment [3], in [4], in experiment [5] and in experiment [6] was “inactive” in each case. Besides, the Potency result in experiment [7], in experiment [8], in experiment [9], in experiment [10], in experiment [11] and in experiment [12] was “inactive” throughout. Further, the Potency entry in experiment [13], in experiment [14], in experiment [15], in [16], in experiment [17] and in experiment [18] was “inactive” in each case.
For `O=C(O)/C=C/C(=O)O`, the Potency entry in [1], in [2], in [3], in [4], in experiment [10] and in [11] was “inactive” in each case. For the same compound, the Potency result in experiment [12], in experiment [13], in [14], in experiment [15], in experiment [16] and in [20] was “inactive” each time. The Potency entry in experiment [17] and in experiment [18] was “inactive” throughout.
Turning to `CC1=CCC(C(C)(C)O)CC1` (stereo not given), the Potency result in experiment [1], in experiment [2], in [4], in experiment [5], in experiment [19] and in experiment [6] was “inactive” each time. Besides, the Potency result in [7], in experiment [8], in experiment [9], in [10], in [11] and in [12] was “inactive” in each case. The Potency entry in [13], in experiment [14], in experiment [15], in experiment [16], in experiment [20] and in experiment [18] was “inactive” each time.

(Values after PubChem BioAssay (Tox21).)
